Screening results as filed in PubChem.
Compounds with a hit are over-represented: about 2.2% of the library has one in this group of screens.
LGR2 inh: blocks bursicon-induced cAMP signaling via Drosophila LGR2; inhibition, % at 9.99 µM; 0.35% of 380,000 active; HEK293 LGR2, CRE-luciferase, bursicon-stimulated, 4 h;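 active means drop in luminescence signal, shown as inhibition above about 50% in the replicate tests, limit read from the data, passing the limit was not always enough; inconclusive means probably only some replicates passing the limit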;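 further: agonist challenge used bursicon conditioned medium at about half maximal strength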
MITF TRPM1 inh: MITF TRPM1 promoter inhibition in SK-MEL-5 cells; SK-MEL-5 TRPM1 promoter luciferase, 24 h; 0.83% of 330,000 active; AID 488899; inhibition, % at 12.5 µM;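 active means mean inhibition across replicates of 60% or more, whatever share of single replicates reaches that level; inconclusive means some that reach 60%, reason not given; inactive means mean inhibition across replicates below 60%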
EWS-Fli inh: EWS/Fli transcriptional activity inhibition | 0.67% of 350,000 active | A673 NR0B1-luciferase reporter, viability-normalised | inhibition, % at 12.6 µM;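 active means mean inhibition of at least 50% after viability correction, with every replicate also passing that limit; inconclusive means mean reaches 50% but only one of two replicates passes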;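 further: firefly luciferase signal divided by Alamar Blue viability fluorescence both relative to DMSO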
LMP1 NFkB inh: reduces LMP1-driven NF-kappaB luciferase signal; LMP1-induced NF-kappaB luciferase reporter cells, luminescence; inhibition, % at 12.5 µM; 0.69% of 350,000 active; AID 504558; in the data active means inhibition above about 41%; inconclusive means no clear call, values can overlap the other calls;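 further: 0% = neutral control wells and 100% = reference inhibitor control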
Shn3 3UTR inh: reduces Shn3 3'UTR luciferase signal in osteoblasts; inhibition, % at 12.5 µM; Clone20 osteoblast Shn3 3'UTR firefly luciferase, 24 h; 0.52% of 360,000 active;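 active means mean inhibition of at least 75% with every replicate also reaching 75%; inconclusive means mean inhibition at least 75% but some replicate below; inactive means mean inhibition below 75%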;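 further: 0% = median of neutral control wells and 100% = pilot-screen positive control compound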
PAX8 inh HTS: PAX8 transcriptional activity inhibition; RMG-I TPO-luciferase reporter, SteadyGlo, 24 h; inhibition, % at 12.6 µM; 1.2% of 360,000 active; AID 652154;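 active means mean replicate inhibition at least 60% with every replicate also reaching 60%; inconclusive means only one of the two criteria is met; inactive means mean below 60% and not all replicates reaching 60%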;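 further: luciferase light reporting Pax8 driven TPO promoter activity; plate controls were median of neutral control wells for no effect and mitoxantrone controls for full effect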
Active calls of the source: *; u = inconclusive; x = no result shown.

SMILES | LGR2 inh | MITF TRPM1 inh | EWS-Fli inh | LMP1 NFkB inh | Shn3 3UTR inh | PAX8 inh HTS
COc1ccc(N2C(=O)CC(Sc3nnnn3-c3ccc(F)cc3)C2=O)cc1 (configuration not stated) | -18.0 | 21.5 | 13.4 | 6.3 | 72.8 | 95.0*
CCCN(C)C[C@H]1OCCCC[C@@H](C)Oc2ccc(NS(=O)(=O)c3cn(C)cn3)cc2C(=O)N([C@@H](C)CO)C[C@H]1C | -8.5 | x | -5.4 | x | x | -23.6
CC(C)C(=O)Nc1ccc2c(c1)C(=O)N(C)[C@H]1CC[C@@H](CC(=O)NCCCN(C)C)O[C@@H]1CO2 | -14.9 | x | -18.0 | x | x | -26.2
O=C(CSc1ccc(Cl)cc1)N/N=C/c1ccc([N+](=O)[O-])o1 | 20.2 | 61.8* | -9.6 | -20.9 | -14.6 | 3.1
CN(C)C(=O)C[C@@H]1CC[C@@H]2[C@H](COC[C@H](O)CN2C(=O)c2ccncc2)O1 | -6.5 | x | -4.9 | x | x | -9.6
CCCCC(=O)NC(c1cccc([N+](=O)[O-])c1)c1ccc2cccnc2c1O (configuration not stated) | 25.1 | 56.6 | 28.3 | 50.4* | 88.7* | 51.2
O=C(C[C@@H]1CC[C@H]2[C@@H](COC[C@H](O)CN2Cc2cc(F)ccc2F)O1)NCc1ccc(Cl)cc1 | 8.0 | x | 3.1 | x | x | 10.5
C[C@@H]1CN([C@@H](C)CO)C(=O)c2cccc(NC(=O)c3ccncc3)c2O[C@@H]1CN(C)S(=O)(=O)c1ccccc1 | 11.0 | x | 11.2 | x | x | 12.5
O=C(c1ccc(F)cc1)N1CC(=O)N2[C@H](C1)[C@H](c1ccc(C#CC3CCCC3)cc1)[C@@H]2CO | -26.4 | x | -39.6 | x | x | x
CCOC(=O)Cn1c(=NC(=O)c2ccc([N+](=O)[O-])s2)sc2ccccc21 | x | 73.5* | 26.4 | 11.9 | 14.8 | -1.2
COc1cccc(-c2cnc3c(NC=O)cc(-c4ccc(S(C)(=O)=O)cc4)cn23)c1 | 10.5 | x | 0.6 | x | -30.3 | 39.0
Cc1cccc(C(=O)N(Cc2ccco2)c2c(N)n(Cc3ccccc3)c(=O)[nH]c2=O)c1 | -5.6 | 5.1 | -1.9 | 68.5* | 19.7 | 12.6
C[C@@H]1CCCCO[C@H](CN(C)C(=O)Nc2ccc(C(F)(F)F)cc2)[C@H](C)CN([C@H](C)CO)C(=O)c2cc(NS(=O)(=O)c3ccc(Cl)cc3)ccc2O1 | 25.4 | x | 10.4 | x | x | -12.6
Cc1ccc2c(C)nc(Nc3nc(CSc4nc5ccccc5[nH]4)cc(=O)[nH]3)nc2c1 | 32.0 | 80.0* | -4.2 | -1.6 | 73.7 | x
COC(=O)C1=C(CN2CCCc3ccccc32)NC(=O)NC1c1ccc(F)cc1 (configuration not stated) | 16.8 | 86.8* | x | 37.5 | 73.6 | x
Cc1ccccc1NC(=O)c1ccc([N+](=O)[O-])o1 | 0.7 | 5.8 | -1.1 | -27.2 | 14.0 | 22.9
COC(=O)c1ccc(COc2cccc3c2OC(C)(C)C3)cc1 | 22.3 | 0.1 | x | -9.2 | 17.0 | -16.7
COc1ccc2[nH]c(C)c(CCN(Cc3cccs3)C(=S)Nc3ccc(F)cc3)c2c1 | x | 8.5 | x | 2.0 | 86.2* | x
C[C@@H]1CCCCO[C@H](CN(C)C(=O)NC2CCCCC2)[C@H](C)CN([C@H](C)CO)C(=O)c2cc(NS(=O)(=O)c3cccs3)ccc2O1 | -2.2 | x | 3.2 | x | x | 12.4
CCC(=O)N1CCC2(CC1)CN(Cc1ccc3c(c1)OCO3)[C@H](CO)c1c2c2ccc(OC)cc2n1C | -17.9 | x | -13.0 | x | x | x
COc1cc(-c2cnc3c(NC=O)cc(-c4ccccc4)cn23)cc(OC)c1OC | -48.4 | x | 59.4* | x | -2.4 | 92.0*
C[C@@H]1CN([C@@H](C)CO)S(=O)(=O)c2ccc(/C=C/c3ccccc3)cc2O[C@H]1CN(C)C(=O)c1ccc2c(c1)OCO2 | x | x | 6.1 | x | x | x
COc1cc(SC)ccc1C(=O)Nc1ccc(Cl)cn1 | 99.7* | 58.6 | 83.6* | 67.9* | -14.3 | -149.6
CCC1C/C(=C\c2cccnc2)C(=O)/C(=C/c2cccnc2)C1 (configuration not stated) | x | 97.1* | 53.8* | 93.2* | 39.6 | 89.2*
Cc1nc2ccccn2c1C(=O)/C=C/c1cccc([N+](=O)[O-])c1 | 24.0 | 70.6* | 13.0 | 32.1 | -39.6 | 8.0
SMILES | LGR2 inh | MITF TRPM1 inh | EWS-Fli inh | LMP1 NFkB inh | Shn3 3UTR inh | PAX8 inh HTS
C[C@@H]1CN([C@H](C)CO)C(=O)c2cc(NC(=O)Nc3cccc4ccccc34)ccc2O[C@@H](C)CCCCO[C@@H]1CN(C)CC1CCCCC1 | -3.9 | x | 76.5* | x | x | -2.9
C[C@@H]1CN([C@H](C)CO)C(=O)c2cc(NC(=O)CCC(F)(F)F)ccc2O[C@@H](C)CCCCO[C@@H]1CN(C)C(=O)c1ccccc1 | 1.9 | x | -6.8 | x | x | -8.6
C[C@@H]1CN([C@H](C)CO)C(=O)Cc2cc(N(C)C)ccc2O[C@H]1CN(C)C(=O)Nc1cccc2ccccc12 | -5.1 | x | 3.2 | x | x | 2.8
COc1ccccc1-c1cc(C(F)(F)F)nc(S(=O)(=O)CCCC(=O)N2CCOCC2)n1 | x | 80.2* | x | -19.1 | 83.1 | x
COCC#Cc1ccc2c(c1)O[C@@H](CN(C)C(=O)CN(C)C)[C@H](C)CN([C@H](C)CO)S2(=O)=O | 7.2 | x | -4.5 | x | x | x
COc1ccc(-n2c(SCC(=O)Nc3ccc4c(c3)OCO4)nc3c(c2=O)SCC3)cc1 | -7.2 | 2.5 | 1.8 | 76.0* | -3.9 | 13.4
Clc1ccc(-c2cn(-c3ccccc3)c3[n+]2CCS3)cc1 | -29.2 | -5.0 | 8.5 | -5.6 | 6.9 | 9.9
Cc1cccc(-c2nc(CN3CCCC(C(=O)NC4CCCC4)C3)c(C)o2)c1 (configuration not stated) | x | 0.5 | x | 9.1 | 18.8 | 29.2
Cc1cc(C(=O)COC(=O)c2nccnc2N)c(C)n1C | 34.7 | -57.7 | -33.4 | 8.2 | 0.9 | -62.8
O=C1C(=C2CCCCC2)SC(=S)N1Cc1ccco1 | x | 11.3 | x | 44.2* | -8.5 | x
CN(C)S(=O)(=O)c1ccc(C(=O)NCCN2C(=O)S/C(=C\c3cccnc3)C2=O)cc1 | -8.3 | -2.7 | 1.4 | 1.0 | -7.6 | 5.1
O=C(C1CCC(=O)N(C2CCCC2)C1)N1CCN(c2ccc(Cl)cc2)CC1 (configuration not stated) | 22.4 | -12.2 | x | 5.1 | -2.5 | 7.0
CC(=O)c1c(C)oc2ccc(N(C(C)=O)S(=O)(=O)c3ccc(Cl)c([N+](=O)[O-])c3)cc12 | x | 65.0* | x | 30.8 | -9.9 | x
C[C@@H]1CN([C@H](C)CO)C(=O)c2cc(NC(=O)NC3CCCCC3)ccc2O[C@H]1CN(C)S(=O)(=O)c1cccs1 | 16.2 | x | -3.5 | x | x | x
CCOc1ccccc1NC(=O)c1nc(S(=O)(=O)Cc2cccc(C)c2)ncc1Cl | 4.0 | 93.4* | 58.4* | 66.3* | 97.6* | 132.3*
CC(=O)Nc1ccc(S(=O)(=O)N2CC3(C)CC2CC(C)(C)C3)cc1 (configuration not stated) | x | 2.7 | 6.5 | -8.3 | 5.7 | 8.9
CSc1nnc(NC(=O)c2ccc3c(c2)OCO3)s1 | 66.7* | 40.6 | 61.7* | 67.8* | 54.4 | -98.1
CNC[C@H]1OCCCC[C@@H](C)Oc2ccc(NS(=O)(=O)c3cn(C)cn3)cc2C(=O)N([C@H](C)CO)C[C@H]1C | -18.5 | x | -4.5 | x | x | -15.1
COC(=O)C1=C(C)N(Cc2ccc(C(F)(F)F)cc2)C(=NCc2ccc(C(F)(F)F)cc2)NC1c1cccc(C(F)(F)F)c1 (configuration not stated) | -15.2 | x | 48.5 | x | x | 34.5
O=C(Nc1cc(S(=O)(=O)N2CCOCC2)ccc1Cl)c1ccncc1 | 30.8 | 3.0 | 0.1 | 69.2* | -18.1 | -16.3
Cc1ccc2nc(NC(=O)CCCC(=O)O)sc2c1 | u | 79.0* | 81.3* | 37.1 | 51.1 | 2.1
Cc1ccc(-c2cnc3c(c2)C(=O)N([C@@H](C)CO)C[C@H](C)[C@@H](CN(C)C(=O)c2cccc(F)c2)O3)cc1 | -7.4 | x | -54.6 | x | x | -6.5
O=C1O[C@@H](c2ccccc2)[C@@H](c2ccccc2)N2[C@@H](c3ccc(OCCO)cc3)[C@]3(C(=O)Nc4ccc(C#CC5=CCCCC5)cc43)[C@@H](C(=O)N3CCCCCCC3)[C@H]12 | x | x | -5.5 | x | x | -5.9
C[C@H](CO)N1C[C@H](C)[C@@H](CN(C)C(=O)Nc2cccc3ccccc23)OCCCC[C@H](C)Oc2ccc(NC(=O)c3ccncc3)cc2C1=O | 17.1 | x | 14.3 | x | x | 81.7*
